About 410 targets per protein were measured; listed, in parts, are those with the strongest signals and a random draw of the rest.
What was measured:
Assay in all cases: glycan array binding signal (z-score within array); higher = stronger binding
Conditions in all cases: glycan notation: IUPAC condensed, linker removed
[1] = target: Fuc(a1-2)Gal(b1-3)GlcNAc(b1-2)Man(a1-3)[Fuc(a1-2)Gal(b1-3)GlcNAc(b1-2)Man(a1-6)]Man(b1-4)GlcNAc(b1-4)[Fuc(a1-6)]GlcNAc
Outline: (§1)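 Columns mapping to the same glycan were averaged after glycan names were converted to IUPAC-condensed notation. The data come from 3228 arrays in the Consortium for Functional Glycomics database, limited to those with an available protein sequence. Binding is reported as a within-array Z-score averaged across arrays of one protein sequence and across linkers.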

[2] = target: Fuc(a1-2)Gal(b1-3)[Fuc(a1-4)]GlcNAc(b1-3)[Fuc(a1-3)[Gal(b1-4)]GlcNAc(b1-6)]Gal(b1-4)Glc
Outline: as §1

[3] = target: Fuc(a1-2)Gal(b1-3)[Fuc(a1-4)]GlcNAc(b1-3)[Gal(b1-4)GlcNAc(b1-6)]Gal(b1-4)Glc
Outline: as §1

[4] = target: Fuc(a1-2)Gal(b1-4)[Fuc(a1-3)]GlcNAc(b1-3)GalNAc
Outline: as §1

[5] = target: Fuc(a1-2)[Gal(a1-3)]Gal(b1-4)Glc
Outline: as §1

[6] = target: Fuc(a1-2)[Gal(a1-3)]Gal(b1-4)GlcNAc(b1-3)GalNAc
Outline: as §1

[7] = target: Fuc(a1-2)[GalNAc(a1-3)]Gal
Outline: as §1

[8] = target: Fuc(a1-2)[GalNAc(a1-3)]Gal(b1-3)GlcNAc(b1-3)GalNAc
Outline: as §1

[9] = target: Fuc(a1-2)[GalNAc(a1-3)]Gal(b1-4)[Fuc(a1-3)]GlcNAc
Outline: as §1

[10] = target: Fuc(a1-2)[GalNAc(a1-3)]Gal(b1-4)[Fuc(a1-3)]GlcNAc(b1-3)GalNAc
Outline: as §1

[11] = target: Fuc(a1-2)[GalNAc(b1-3)]Gal
Outline: as §1

[12] = target: Fuc(a1-3)[Gal(b1-4)]Glc6S
Outline: as §1

[13] = target: Fuc(a1-3)[Gal(b1-4)]GlcNAc(b1-3)GalNAc
Outline: as §1

[14] = target: Gal(b1-3)[Fuc(a1-4)]GlcNAc(b1-2)Man(a1-3)[Gal(b1-3)[Fuc(a1-4)]GlcNAc(b1-2)Man(a1-6)]Man(b1-4)GlcNAc(b1-4)GlcNAc
Outline: as §1

[15] = target: Gal(b1-3)[Fuc(a1-4)]GlcNAc(b1-2)Man(a1-3)[Gal(b1-3)[Fuc(a1-4)]GlcNAc(b1-2)Man(a1-6)]Man(b1-4)GlcNAc(b1-4)[Fuc(a1-6)]GlcNAc
Outline: as §1

Gal(b1-4)Glc6S = target: Gal(b1-4)Glc6S
Outline: as §1

[16] = target: Gal(b1-4)GlcNAc(b1-2)[Gal(b1-4)GlcNAc(b1-4)]Man(a1-3)[GlcNAc(b1-4)][Gal(b1-4)GlcNAc(b1-2)Man(a1-6)]Man(b1-4)GlcNAc(b1-4)GlcNAc
Outline: as §1

[17] = target: Gal(b1-4)GlcNAc(b1-3)Gal(b1-4)[Fuc(a1-3)GlcNAc(b1-6)]Gal(b1-4)Glc
Outline: as §1

Gal3S6S(b1-4)GlcNAc6S = target: Gal3S6S(b1-4)GlcNAc6S
Outline: as §1

[18] = target: GalNAc(a1-3)GalNAc(b1-3)Gal(a1-4)Gal(b1-4)Glc
Outline: as §1

GalNAc(b1-6)GalNAc = target: GalNAc(b1-6)GalNAc
Outline: as §1

Glc(a1-6)Glc(a1-6)Glc = target: Glc(a1-6)Glc(a1-6)Glc
Outline: as §1

GlcA(b1-3)GlcNAc = target: GlcA(b1-3)GlcNAc
Outline: as §1

[19] = target: GlcNAc(a1-4)Gal(b1-4)GlcNAc(b1-3)Gal(b1-4)GlcNAc(b1-3)Gal(b1-4)GlcNAc
Outline: as §1

[20] = target: GlcNAc(b1-2)Man(a1-3)[GlcNAc(b1-2)Man(a1-6)]Man(b1-4)GlcNAc(b1-4)GlcNAc
Outline: as §1

[21] = target: GlcNAc(b1-3)Gal(b1-4)GlcNAc(b1-3)Gal(b1-4)GlcNAc
Outline: as §1

GlcNAc(b1-3)GalNAc = target: GlcNAc(b1-3)GalNAc
Outline: as §1

[22] = target: GlcNAc(b1-3)[GlcNAc(b1-4)][GlcNAc(b1-6)]GlcNAc
Outline: as §1

Kdn(a2-3)Gal(b1-3)GlcNAc = target: Kdn(a2-3)Gal(b1-3)GlcNAc
Outline: as §1

[23] = target: Man(a1-2)Man(a1-3)[Man(a1-2)Man(a1-6)]Man(a1-6)[Man(a1-2)Man(a1-2)Man(a1-3)]Man
Outline: as §1

B1: pullulanase (Streptococcus pyogenes), Q8KLP1 (protein)
chain: MKKKVNQGSKRYQYLLKKWGIGFVIAATGTVMLGCIPSILTHQVAAKTIVGLARDEAQQGDGNAKSGDGFQSSSKEAKPVLDSSSANPASIAEHHLRMHFKTLPAGESLGSLGLWVWGDVDQPSKDWPNGAITMTKAKKDDYGYYLDVPLAAKHRQQVSYLINNKAGENLSKDQHIPLLTPKMNEVWIDENYHAHAYRPLKKGYLRINYHNQSGHYDNLAVWTFKDVKTPTTDWPNGLDLSHKGPYGAYVDVPLKEGANEIGFLILDKSKTGDAIKVQPKDYLFKELDNHTQVFVKDTDPKVYNNPYYIDQVSLKGAEQTTPNEIKAIFTTLDGLDEDAVKQNIKITDKAGKTVAIDELTLDKDKSVMTLKGDFKAQGAVYTVTFGEVSQVARQSWQLKDKLYAYDGELGATLAKDGSVDLALWSPSADSVKVVVYDKQDQTKVVGQADLTKSDKGVWRAHLTSDSVKGISDYTGYYYLYEITRGQEKVMVLDPYAKSLAAWNDATATDDIKTAKAAFIDPSKLGPTGLDFAKINNFKKREDAIIYEAHVRDFTSDKALEGKLTHPFGTFSAFVEQLDYLKDLGVTHVQLLPVLSYFYANELDKTRSTAYTSSDNNYNWGYDPQHYFALSGMYSANPNDPALRIAELKNLVNEIHKRGMGVIFDVVYNHTARTYLFEDLEPNYYHFMNADGTARESFGGGRLGTTHAMSRRILVDSITYLTREFKVDGFRFDMMGDHDAAAIEQAFKAAKAINPNTIMIGEGWRTYQGDEGKKEIAADQDWMKATNTVGVFSDDIRNTLKSGFPNEGTAAFITGGAKNLEGLFKTIKAQPSNFEADAPGDVVQYIAAHDNLTLHDVIAKSINKDPKVAEEEIHKRIRLGNTMILTAQGTAFIHSGQEYGRTKQLLNPDYKTKVSDDKVPNKATLIDAVAQYPYFIHDSYDSSDAVNHFDWAKATDSIAHPISNQTKAYTQGLIALRRSTDAFTKATKAEVDRDVTLITQAGQDGIQQEDLIMGYQTVASNGDRYAVFVNADNKTRKVVLPQAYRYLLGAQVLADAEQVGVTAIAKPKGVQFTKEGLTIDGLTALVLKVSSKTANPSQQKSQTDNHQTKTPDGSKDLDKSLMTRPKRAKTNQKLPKTGEAPSKGLLAAGVALLLLAISLLMKRQKD
[1]
  glycan array binding signal (z-score): 1.26
[2]
  glycan array binding signal (z-score): 4.09
[3]
  glycan array binding signal (z-score): -1.13
[4]
  glycan array binding signal (z-score): 3.14
[5]
  glycan array binding signal (z-score): -0.403
[6]
  glycan array binding signal (z-score): -0.009
[7]
  glycan array binding signal (z-score): -0.236
[8]
  glycan array binding signal (z-score): 2.51
[9]
  glycan array binding signal (z-score): -0.025
[10]
  glycan array binding signal (z-score): 1.05
[11]
  glycan array binding signal (z-score): -0.628
[12]
  glycan array binding signal (z-score): -0.252
[13]
  glycan array binding signal (z-score): 0.189
[14]
  glycan array binding signal (z-score): 6.24
[15]
  glycan array binding signal (z-score): 2.86
Gal(b1-4)Glc6S
  glycan array binding signal (z-score): -0.375
[16]
  glycan array binding signal (z-score): 0.829
[17]
  glycan array binding signal (z-score): -0.926
Gal3S6S(b1-4)GlcNAc6S
  glycan array binding signal (z-score): -0.367
[18]
  glycan array binding signal (z-score): -1.28
GalNAc(b1-6)GalNAc
  glycan array binding signal (z-score): -0.145
Glc(a1-6)Glc(a1-6)Glc
  glycan array binding signal (z-score): 2.49
GlcA(b1-3)GlcNAc
  glycan array binding signal (z-score): 2.61
[19]
  glycan array binding signal (z-score): 0.594
[20]
  glycan array binding signal (z-score): -0.014
[21]
  glycan array binding signal (z-score): -1.14
GlcNAc(b1-3)GalNAc
  glycan array binding signal (z-score): 0.154
[22]
  glycan array binding signal (z-score): -0.834
Kdn(a2-3)Gal(b1-3)GlcNAc
  glycan array binding signal (z-score): -0.039
[23]
  glycan array binding signal (z-score): 0.204

Source: the supplement of paper PMC8728848
